Assay results published in PubChem BioAssay.
Activity calls are given as the source filed them.

What was measured:
[1] = test system: Wnt5a (protein binding on small-molecule microarray); assay: small molecules binding Wnt5a protein – biophysical, small-molecule microarray, 635/667 nm fluorescence, primary screen (AID 1142); conditions: 635 nm fluorescence, higher = more signal;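 note: fluorescence read at 667 nm with signal to noise per printed feature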
[2] = ATP-based viability of Huh7 replicon cells – cell-based, CellTiter-Glo luminescence, basal, 48 h, cytotoxicity control for HCV replication inhibitor project, primary screen (AID 1143); conditions: higher = more signal, called active from +8 up or from −8 down;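 note: Huh7 hepatoma cells carrying a hepatitis C replication reporter with no stimulus; test concentration not given here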
[3] = basal CRE-LacZ reporter activity in PC12 – cell-based, unstimulated, primary screen (AID 1145); conditions: no forskolin, luminescence, 4.5 h, higher = more signal, called active from +8 up or from −8 down
[4] = forskolin-driven CRE-LacZ activity in PC12 – cell-based, CRE-LacZ reporter, forskolin-stimulated, primary screen (AID 1146); conditions: luminescence, 4.5 h, higher = more signal, called active from +8 up or from −8 down;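 note: PC12 cells with 6xCRE LacZ reporter stimulated by forskolin 10 µM; beta-galactosidase reporter signal reflecting CREB driven transcription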
[5] = target: Streptavidin (Streptomyces avidinii) (UniProt P22629); assay: compounds binding control protein streptavidin – biophysical, small-molecule microarray, 635/667 nm fluorescence, artefact control for SMM compound annotation, primary screen (AID 1147); conditions: higher = more signal;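 note: signal reflects streptavidin binding to arrayed compounds as a control protein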
Streptavidin (Streptomyces avidinii), sequence (P22629 whole entry, looked up): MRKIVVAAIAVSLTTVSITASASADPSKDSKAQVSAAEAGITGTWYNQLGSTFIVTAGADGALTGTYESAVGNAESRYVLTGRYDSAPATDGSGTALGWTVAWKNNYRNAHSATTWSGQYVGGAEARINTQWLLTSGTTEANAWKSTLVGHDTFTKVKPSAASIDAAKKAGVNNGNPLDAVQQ

[6] = probe aInhba binding on compound microarray – biochemical, small-molecule microarray, 635/667 nm fluorescence, primary screen (AID 1148); conditions: higher = more signal;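 note: score merges 667nm spot fluorescence with signal-to-noise for antibody binding to printed compounds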
Torsin-1A (Homo sapiens) [7] = target: Torsin-1A (Homo sapiens) (UniProt O14656); assay: TOR1A wild-type binding on microarray – cell lysate, small-molecule microarray, lysate, 635/667 nm, primary screen (AID 1149); conditions: COS7 hTOR1A-WT lysate, 635 nm fluorescence, higher = more signal
Torsin-1A (Homo sapiens), sequence (O14656 whole entry, looked up): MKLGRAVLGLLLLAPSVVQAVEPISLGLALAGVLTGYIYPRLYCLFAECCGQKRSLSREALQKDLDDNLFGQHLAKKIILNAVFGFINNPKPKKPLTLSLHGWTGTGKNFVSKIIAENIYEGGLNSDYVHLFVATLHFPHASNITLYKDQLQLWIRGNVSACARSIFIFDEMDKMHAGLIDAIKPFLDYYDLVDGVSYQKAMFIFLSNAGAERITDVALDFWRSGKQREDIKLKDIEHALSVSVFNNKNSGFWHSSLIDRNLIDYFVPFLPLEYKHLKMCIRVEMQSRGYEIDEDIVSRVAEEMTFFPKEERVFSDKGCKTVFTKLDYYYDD

Torsin-1A (Homo sapiens) [8] = target: Torsin-1A (Homo sapiens) (UniProt O14656); assay: torsin A mutant lysate binding on microarrays – cell lysate, small-molecule microarray, COS7 lysate, 635/667 nm fluorescence, primary screen (AID 1150); conditions: COS7 hTOR1A mutant lysate, 635 nm fluorescence, higher = more signal;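 note: score pools 667 nm emission and signal to noise measuring lysate protein binding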
[9] = test system: Sonic hedgehog protein (Shh); assay: Sonic hedgehog microarray binding compounds – biochemical, small-molecule microarray, 635/667 nm fluorescence, primary screen (AID 1151); conditions: 635 nm fluorescence, higher = more signal;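 note: Shh protein binding to compounds spotted on small-molecule microarray slides; score combines spot fluorescence intensity with signal-to-noise across triplicate slides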
[10] = optical density shifts of acrAB sulA E. coli – strain DRC41, OD650, 48 h, E. coli filamentation inducer project, primary screen (AID 1152); conditions: higher = more signal, called active from +8 up or from −8 down;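 note: E. coli MC1000 strain DRC41 lacking acrAB efflux pump and sulA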
[11] = probe aLefty1 binding on compound microarray – biochemical, small-molecule microarray, 635/667 nm fluorescence, primary screen (AID 1153); conditions: higher = more signal;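 note: score merges spot fluorescence with signal-to-noise ratio from the scanned slide images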
[12] = plasmodial surface anion channel blockers, osmotic lysis – cell-based, P. falciparum Indochina, OD700, 1 h, primary screen (AID 1154); conditions: P. falciparum Indochina infected RBC osmotic lysis, higher = more signal, called active from +8 up or from −8 down
[13] = plasmodial surface anion channel blockers, osmotic lysis – cell-based, P. falciparum Indochina, OD700, 2 h, primary screen (AID 1155);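 note: lysis reports solute entry through the parasite surface anion channel PSAC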; conditions: P. falciparum Indochina infected erythrocytes, higher = more signal, called active from +8 up or from −8 down
[14] = changes in parasitized red cell lysis, either direction – P. falciparum Indochina, OD700, 3 h, PSAC antagonist project, primary screen (AID 1156); conditions: P. falciparum-infected erythrocytes, osmotic lysis, higher = more signal, called active from +8 up or from −8 down
[15] = plasmodial surface anion channel blockers, osmotic lysis – cell-based, P. falciparum Indochina, OD700, 18 h, primary screen (AID 1157); conditions: P. falciparum Indochina infected erythrocytes, osmotic lysis OD700, 18 h; higher = more signal, called active from +8 up or from −8 down
[16] = S6 kinase pathway phospho-S6 level changes – cell-based, A549, cytoblot, luminescence, serum-stimulated, primary screen (AID 1158); conditions: 5 h, higher = more signal;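 note: serum-stimulated A549 lung adenocarcinoma cells; signal is phosphorylated S6 detected by cytoblot immunostaining with HRP secondary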
[17] = target: NADPH oxidase 2 (Homo sapiens) (UniProt P04839); assay: compounds shifting NOX2 Amplex Red fluorescence – cell-based, HEK293-NOX2, PMA-stimulated, NOX inhibitor project, primary screen (AID 1159); conditions: 45 min, higher = more signal, called active from +8 up or from −8 down; note: test concentration not given here
NADPH oxidase 2 (Homo sapiens), sequence (P04839 whole entry, looked up): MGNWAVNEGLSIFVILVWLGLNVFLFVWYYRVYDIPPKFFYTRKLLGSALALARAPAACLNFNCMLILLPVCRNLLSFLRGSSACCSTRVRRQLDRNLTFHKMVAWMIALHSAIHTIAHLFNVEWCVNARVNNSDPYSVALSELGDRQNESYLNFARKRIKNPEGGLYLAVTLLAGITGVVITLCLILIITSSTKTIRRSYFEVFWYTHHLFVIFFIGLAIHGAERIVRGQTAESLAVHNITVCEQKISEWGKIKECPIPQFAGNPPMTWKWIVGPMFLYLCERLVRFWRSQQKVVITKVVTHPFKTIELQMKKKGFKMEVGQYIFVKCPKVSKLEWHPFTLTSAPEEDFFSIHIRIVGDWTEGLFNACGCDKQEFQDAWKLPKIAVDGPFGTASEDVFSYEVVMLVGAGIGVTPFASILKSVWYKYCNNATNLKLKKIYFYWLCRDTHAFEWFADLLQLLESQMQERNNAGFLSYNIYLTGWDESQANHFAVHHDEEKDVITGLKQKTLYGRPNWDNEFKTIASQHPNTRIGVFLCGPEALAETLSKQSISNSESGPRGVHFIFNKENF

[18] = target: NADPH oxidase 4 (Homo sapiens) (UniProt Q9NPH5); assay: compounds shifting NOX4 Amplex Red fluorescence – cell-based, HEK293-NOX4, tetracycline-induced, NOX inhibitor project, primary screen (AID 1160); conditions: HEK293-NOX4, Amplex Red H2O2 fluorescence, 45 min; higher = more signal, called active from +8 up or from −8 down
NADPH oxidase 4 (Homo sapiens), sequence (Q9NPH5 whole entry, looked up): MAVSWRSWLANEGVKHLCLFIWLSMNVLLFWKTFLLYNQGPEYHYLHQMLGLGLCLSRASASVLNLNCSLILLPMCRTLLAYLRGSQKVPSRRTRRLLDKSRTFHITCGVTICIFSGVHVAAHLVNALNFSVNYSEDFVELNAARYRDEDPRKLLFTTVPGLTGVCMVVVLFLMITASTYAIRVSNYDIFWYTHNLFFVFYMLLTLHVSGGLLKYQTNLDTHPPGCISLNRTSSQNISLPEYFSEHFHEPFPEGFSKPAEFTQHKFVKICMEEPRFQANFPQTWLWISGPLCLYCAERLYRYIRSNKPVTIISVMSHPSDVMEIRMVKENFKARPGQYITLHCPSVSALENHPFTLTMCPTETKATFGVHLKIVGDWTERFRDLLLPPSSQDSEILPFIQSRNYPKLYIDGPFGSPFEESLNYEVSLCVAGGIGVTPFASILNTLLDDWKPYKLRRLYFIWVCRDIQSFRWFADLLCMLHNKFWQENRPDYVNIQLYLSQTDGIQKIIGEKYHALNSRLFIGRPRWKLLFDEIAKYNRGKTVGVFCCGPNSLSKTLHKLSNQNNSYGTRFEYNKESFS

[19] = target: NADPH oxidase 5 (Homo sapiens) (UniProt Q96PH1); assay: compounds shifting NOX5 Amplex Red fluorescence – cell-based, HEK293-NOX5, NOX inhibitor project, primary screen (AID 1161); conditions: HEK293-NOX5, ionomycin, 45 min, higher = more signal
NADPH oxidase 5 (Homo sapiens), sequence (Q96PH1 whole entry, looked up): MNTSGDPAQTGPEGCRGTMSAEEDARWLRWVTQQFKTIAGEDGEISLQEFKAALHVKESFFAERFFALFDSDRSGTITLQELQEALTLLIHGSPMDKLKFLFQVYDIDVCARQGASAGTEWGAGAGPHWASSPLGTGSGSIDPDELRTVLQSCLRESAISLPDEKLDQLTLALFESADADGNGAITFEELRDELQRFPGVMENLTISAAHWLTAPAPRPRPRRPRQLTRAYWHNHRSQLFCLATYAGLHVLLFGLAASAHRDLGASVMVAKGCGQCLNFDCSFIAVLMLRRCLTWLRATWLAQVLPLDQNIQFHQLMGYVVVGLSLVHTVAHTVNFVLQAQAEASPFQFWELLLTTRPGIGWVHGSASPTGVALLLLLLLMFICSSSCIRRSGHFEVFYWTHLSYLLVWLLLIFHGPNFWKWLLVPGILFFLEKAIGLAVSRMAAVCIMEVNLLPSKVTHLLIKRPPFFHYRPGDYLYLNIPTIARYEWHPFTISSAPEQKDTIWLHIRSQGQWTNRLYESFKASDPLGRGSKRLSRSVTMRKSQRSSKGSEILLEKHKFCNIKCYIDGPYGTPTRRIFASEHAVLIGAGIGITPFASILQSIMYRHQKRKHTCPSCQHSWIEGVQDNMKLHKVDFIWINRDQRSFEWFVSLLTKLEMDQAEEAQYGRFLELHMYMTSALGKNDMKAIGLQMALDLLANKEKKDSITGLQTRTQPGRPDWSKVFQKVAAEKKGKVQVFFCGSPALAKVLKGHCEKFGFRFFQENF

SMILES: C=CC[C@]1(C(=O)NCC(O)CO)N=C(c2ccc(OCCCO)cc2)O[C@H]1c1ccccc1 (stereo partly specified)
- composite z-score [1]: 0.621
- z-score [2]: -0.371 (inactive)
- z-score [3]: 1.37 (inactive)
- z-score [4]: -0.804 (inactive)
- composite z-score [5]: 0.0012
- composite z-score [6]: -0.146
- composite z-score (Torsin-1A (Homo sapiens) [7]): 2.71
- composite z-score (Torsin-1A (Homo sapiens) [8]): 3.09
- composite z-score [9]: -0.559
- z-score [10]: 1.46 (inactive)
- composite z-score [11]: -0.179
- z-score [12]: 6.95 (inactive)
- z-score [13]: 0.741 (inactive)
- z-score [14]: 1.55 (inactive)
- z-score [15]: 0.618 (inactive)
- z-score [16]: 0.672
- z-score [17]: 1.22 (inactive)
- z-score [18]: 0.542 (inactive)
- z-score [19]: 0.195

SMILES: CC(C)(C)OC(=O)CC[C@]1(C(=O)NCCN2CCOCC2)N=C(c2ccc(OCCCO)cc2)O[C@H]1c1ccccc1CN=[N+]=[N-]
- composite z-score [1]: 0.358
- z-score [2]: -1.11 (inactive)
- z-score [3]: 1.57 (inactive)
- z-score [4]: -1.79 (inactive)
- composite z-score [5]: 0.225
- composite z-score [6]: 0.0386
- composite z-score (Torsin-1A (Homo sapiens) [7]): 0.474
- composite z-score (Torsin-1A (Homo sapiens) [8]): 1.06
- composite z-score [9]: -0.577
- z-score [10]: 1.66 (inactive)
- composite z-score [11]: -0.0162
- z-score [12]: 9.62 (active)
- z-score [13]: 0.121 (inactive)
- z-score [14]: 0.434 (inactive)
- z-score [15]: -1.81 (inactive)
- z-score [16]: 1.04
- z-score [17]: 1.06 (inactive)
- z-score [18]: 0.755 (inactive)
- z-score [19]: 0.699

SMILES: CO[C@H]1COC(=O)[C@H](CCSC)NC(=O)CC=C[C@@H](C)COC(=O)[C@@H](OCc2ccccc2)C=C[C@@H]1C
- composite z-score [1]: 0.156
- z-score [2]: 0.111 (inactive)
- z-score [3]: -0.0223 (inactive)
- z-score [4]: -0.48 (inactive)
- composite z-score [5]: -0.154
- composite z-score [6]: -0.0762
- composite z-score (Torsin-1A (Homo sapiens) [7]): 2.88
- composite z-score (Torsin-1A (Homo sapiens) [8]): 2.85
- composite z-score [9]: 1.93
- z-score [10]: -0.332 (inactive)
- composite z-score [11]: -0.109
- z-score [12]: -0.349 (inactive)
- z-score [13]: 0.238 (inactive)
- z-score [14]: 0.04 (inactive)
- z-score [15]: -0.236 (inactive)
- z-score [16]: 0.182
- z-score [17]: 1.65 (inactive)
- z-score [18]: -1.43 (inactive)
- z-score [19]: 0.00807

SMILES: [N-]=[N+]=NCc1ccccc1C[C@@]1(C(=O)N2CCOCC2)N=C(c2ccc(OCCCO)cc2)O[C@@H]1c1ccccc1N=[N+]=[N-]
- composite z-score [1]: 0.994
- z-score [2]: -3.63 (inactive)
- z-score [3]: 0.218 (inactive)
- z-score [4]: -1.23 (inactive)
- composite z-score [5]: 1.43
- composite z-score [6]: 0.421
- composite z-score (Torsin-1A (Homo sapiens) [7]): 0.783
- composite z-score (Torsin-1A (Homo sapiens) [8]): 0.987
- composite z-score [9]: 0.144
- z-score [10]: 0.664 (inactive)
- composite z-score [11]: 1.1
- z-score [12]: 30.5 (active)
- z-score [13]: 27.7 (active)
- z-score [14]: 2.82 (inactive)
- z-score [15]: 7.87 (inactive)
- z-score [16]: 1.36
- z-score [17]: -1.49 (inactive)
- z-score [18]: 0.897 (inactive)
- z-score [19]: -0.107

SMILES: COc1ccc([Si](C)(C)[C@H]2[C@H](CCO)O[C@@]3(C(=O)N(Cc4ccc(N5CCCCC5=O)cc4)c4ccccc43)[C@@H]2C)cc1
- composite z-score [1]: -0.0939
- z-score [2]: -3.56 (inactive)
- z-score [3]: 1.98 (inactive)
- z-score [4]: -2.57 (inactive)
- composite z-score [5]: -0.0077
- composite z-score [6]: -0.128
- composite z-score (Torsin-1A (Homo sapiens) [7]): 0.446
- composite z-score (Torsin-1A (Homo sapiens) [8]): 0.62
- composite z-score [9]: 1.58
- z-score [10]: 0.178 (inactive)
- composite z-score [11]: 0.0361
- z-score [12]: 29.4 (active)
- z-score [13]: 25.6 (active)
- z-score [14]: -0.512 (inactive)
- z-score [15]: 2.98 (inactive)
- z-score [16]: 1.26
- z-score [17]: 1.11 (inactive)
- z-score [18]: 0.347 (inactive)
- z-score [19]: 1.5

SMILES: C=CC[C@@]12N=C(c3ccc(OCCCO)cc3)O[C@@H]1c1ccccc1CN(Cc1ccccc1)C2=O
- composite z-score [1]: 0.509
- z-score [2]: -4.89 (inactive)
- z-score [3]: 2.16 (inactive)
- z-score [4]: -2.5 (inactive)
- composite z-score [5]: -0.0929
- composite z-score [6]: 0.174
- composite z-score (Torsin-1A (Homo sapiens) [7]): 0.376
- composite z-score (Torsin-1A (Homo sapiens) [8]): 0.294
- composite z-score [9]: 1.91
- z-score [10]: 0.786 (inactive)
- composite z-score [11]: 0.271
- z-score [12]: 28.3 (active)
- z-score [13]: 24.9 (active)
- z-score [14]: 3.34 (inactive)
- z-score [15]: 2.29 (inactive)
- z-score [16]: 0.557
- z-score [17]: -1.33 (inactive)
- z-score [18]: -0.765 (inactive)
- z-score [19]: -1.71

SMILES: CCN1C(C)=C(C(=O)OC)[C@@H](c2ccccc2)N2C(=O)[C@](O)(C(=O)OC)[C@@H](c3ccccc3)C(C(C)=O)=C12
- composite z-score [1]: 0.223
- z-score [2]: -5.29 (inactive)
- z-score [3]: 0.106 (inactive)
- z-score [4]: -1.04 (inactive)
- composite z-score [5]: -0.0371
- composite z-score [6]: -0.177
- composite z-score (Torsin-1A (Homo sapiens) [7]): 0.142
- composite z-score (Torsin-1A (Homo sapiens) [8]): 0.355
- composite z-score [9]: 1.75
- z-score [10]: -0.461 (inactive)
- composite z-score [11]: -0.0111
- z-score [12]: 2.31 (inactive)
- z-score [13]: 0.414 (inactive)
- z-score [14]: 0.291 (inactive)
- z-score [15]: 0.0714 (inactive)
- z-score [16]: 3.95
- z-score [17]: -0.211 (inactive)
- z-score [18]: -0.585 (inactive)
- z-score [19]: 1.35

SMILES: C/C(=N\O)C(=O)NCCCCCNC(=O)OCc1ccccc1
- composite z-score [1]: 0.321
- z-score [2]: -0.564 (inactive)
- z-score [3]: 1.67 (inactive)
- z-score [4]: -1.47 (inactive)
- composite z-score [5]: 1.24
- composite z-score [6]: -0.0471
- composite z-score (Torsin-1A (Homo sapiens) [7]): 0.228
- composite z-score (Torsin-1A (Homo sapiens) [8]): 0.173
- composite z-score [9]: 0.371
- z-score [10]: 1.93 (inactive)
- composite z-score [11]: -0.194
- z-score [12]: 15.4 (active)
- z-score [13]: 2.09 (inactive)
- z-score [14]: -0.222 (inactive)
- z-score [15]: 0.501 (inactive)
- z-score [16]: -0.246
- z-score [17]: -0.459 (inactive)
- z-score [18]: 0.0531 (inactive)
- z-score [19]: -0.588

SMILES: CO[C@H]1O[C@H](CO)[C@@H](OC(=O)Nc2ccc(Oc3ccccc3)cc2)[C@H](OC(=O)Nc2ccccc2-c2ccccc2)[C@H]1OC(=O)Nc1ccccc1-c1ccccc1
- composite z-score [1]: 0.595
- z-score [2]: -6.08 (inactive)
- z-score [3]: -0.0017 (inactive)
- z-score [4]: -1.31 (inactive)
- composite z-score [5]: 1.25
- composite z-score [6]: 0.268
- composite z-score (Torsin-1A (Homo sapiens) [7]): 0.445
- composite z-score (Torsin-1A (Homo sapiens) [8]): 0.517
- composite z-score [9]: 1.24
- z-score [10]: 1.38 (inactive)
- composite z-score [11]: 0.371
- z-score [12]: 2.14 (inactive)
- z-score [13]: 0.647 (inactive)
- z-score [14]: 0.55 (inactive)
- z-score [15]: -1.37 (inactive)
- z-score [16]: -0.151
- z-score [17]: 1.95 (inactive)
- z-score [18]: -0.7 (inactive)
- z-score [19]: 0.176
